Bioassay records: PubChem, The Scripps Research Institute Molecular Screening Center
hcDAF12 agonist = activates DAF-12 receptor from parasite H. contortus; activation, % at 6.8 µM; HEK293 hcDAF-12 lit1-tk-luc reporter, luminescence; 0% DMSO, 100% Δ7-dafachronic acid; 370,000 compounds, 1.4% hits;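 active = activation above the mean of all tested compounds plus 3 SD, cut at about 5.5% in these data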;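 also: 100% = response to 3 µM Δ7-dafachronic acid high control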
DAX1 inh-1 = NR0B1 (DAX1) inhibition. AID 504766. inhibition, % at 6.75 µM. 340,000 compounds, 0.99% hits. P51843. HEK293 Gal4-DAX1 luciferase reporter, luminescence;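 active = inhibition above the mean over all tested compounds plus 3 SD, cut at about 4.2% in these data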;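 also: 0% = DAX1-transfected cells with DMSO and 100% = empty-vector control cells with DMSO; inhibition shows as a rise in luminescence from relieved DAX1 repression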
Target sequence (P51843 207-470 limits assumed): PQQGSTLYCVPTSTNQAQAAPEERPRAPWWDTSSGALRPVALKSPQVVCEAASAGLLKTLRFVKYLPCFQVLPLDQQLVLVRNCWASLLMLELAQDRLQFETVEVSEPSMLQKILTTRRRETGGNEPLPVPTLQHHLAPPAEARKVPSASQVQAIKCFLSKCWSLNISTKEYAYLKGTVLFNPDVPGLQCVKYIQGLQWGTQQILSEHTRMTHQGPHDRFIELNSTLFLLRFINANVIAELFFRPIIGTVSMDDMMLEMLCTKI
ssDAF12 agonist = activates DAF-12 receptor from parasite S. stercoralis | HEK293 ssDAF-12/GRIP1 lit1-tk-luc reporter, luminescence; % of 3 µM dafachronic acid response | activation, % at 6.8 µM | 370,000 compounds, 1% hits | AID 652126;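 active = activation above the mean over all tested compounds plus 3 SD, cut at about 0.9% in these data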;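 also: 0% = DMSO-only wells and 100% = 3 µM delta7-dafachronic acid wells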
hgDAF-12 ag = activates the H. glycines DAF-12 receptor ligand-binding domain. AID 687014. activation, % at 6.8 µM. 370,000 compounds, 1.8% hits. HEK293 GAL4-hgDAF12 UAS-luciferase reporter, agonist luminescence; normalized to butyrate control;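 active = activation above a cutoff set at the mean of all screened compounds plus 3 SD, cut at about 10% in these data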;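 also: 0% = DMSO wells and 100% = sodium butyrate wells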
DAX1 inh-2 = DAX1 (NR0B1) inhibition, primary screen. HEK293T StAR-luciferase reporter, SF-1/DAX-1 repression relief. inhibition, % at 6.8 µM. 370,000 compounds, 1.1% hits;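 active = inhibition above the mean over all tested compounds plus 3 SD, cut at about 3.6% in these data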;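 also: 0% = DAX-1 cells with DMSO and 100% = cells lacking DAX-1 with DMSO; higher inhibition means more luminescence from relief of DAX-1 repression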
DAX1 conf = confirmation of human DAX1 (NR0B1) inhibitors | shares compounds with DAX1 inh-2 | HEK293T StAR-promoter luciferase reporter, SF-1/DAX-1 repression | inhibition, % at 6.8 µM | 2,400 compounds, 87% hits | AID 652134;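 active = inhibition above the average of every tested compound plus 3 SD, cut at about 3.8% in these data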;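 also: 0% = DAX-1 cells with DMSO and 100% = no DAX-1 control cells with DMSO; active compounds raise luminescence by relieving repression of the StAR reporter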
SF1 mutant ctr = nonselective inhibitor or artifact in SF-1 mutant DAX1 counter-screen; shares compounds with DAX1 inh-2; HEK293 StAR-luciferase, SF-1 AF2 mutant, luminescence; inhibition, % at 6.8 µM; 2,400 compounds, 78% hits; AID 652136;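 active = inhibition above the mean of all tested compounds plus 3 SD, cut at about 3% in these data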;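 also: 0% = DAX-1 transfected cells with DMSO and 100% = cells without DAX-1 with DMSO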
Numbers without * were called inactive; / = not tested or not shown; ! = not confirmed by another sample. Most compounds without a hit are left out; they make up all but 4.1% or so of the library.

SMILES	hcDAF12 agonist	DAX1 inh-1	ssDAF12 agonist	hgDAF-12 ag	DAX1 inh-2	DAX1 conf	SF1 mutant ctr
c1ccc2c(c1)c1cccc3ccc4cccc2c4c31	-2	0	0	-4	0	/	/
Cc1ccc(C(=O)NCC(=O)Nc2cc(C)ccn2)cc1	4	1	0	5	4.8*	6.8*	4.5*
COC(=O)[C@]12C[C@H](CC(=O)NCC34CC5CC(CC(C5)C3)C4)C(=O)N(CCC3=CCCCC3)C1=C[C@H](C1CCCC1)O[C@@H]2C	-2	/	-1	-2	-1	/	/
CCO[C@@H]1OC(C(=O)O)=C[C@H](C2CCCCC2)[C@H]1CCCO	-1	2	-1	3	0	/	/
Cn1c(NCCN2CCCC2)nc2cc(-c3ccccc3)sc2c1=O	0	/	0	0	1	/	/
O=c1[nH]c(=S)[nH]c2nccnc12	-1	1	0	-1	-1	/	/
CCOC(=O)c1cnc(SCc2ccc(C)cc2)nc1N	1	1	0	7	1	/	/
CC1CCN(c2nc3ccc(C(=O)NCCCN4CCCCC4)cc3s2)CC1	3	0	0	11*	5.9*	12*	7.2*
CC[C@@H]1CCCCc2ccccc2[C@H](C(=O)C[C@@H](O)CC(C)=O)OC1=O	-2	0	-1	3	0	/	/
Cc1nc2nc(-c3ccc(Cl)cc3)cn2nc1C	5	0	0	10	6.2*	9.4*	2.9*
CC[C@H](C)C(=O)O[C@H]1C[C@@H](C)C=C2C=C[C@H](C)[C@H](CC[C@@H]3C[C@@H](O)CC(=O)O3)[C@H]21	0	0	-1	1	5.2*!	2	0
CCC(C)(C)C1CCC(=NNC(=O)c2ccoc2C)CC1 (stereo unspecified)	3	1	0	18*	4.7*	2	3.1*
COc1ccc([C@H]2OC(=O)C[C@H]2C(=O)N2CCN(c3ccccc3C(F)(F)F)CC2)cc1OC	-1	/	-1	3	0	/	/
O=C(CCNC(=O)N1CC(=O)Nc2ccccc21)NCc1ccc(F)cc1	-1	1	-1	6	6.0*	5.3*	3.3*
COCCCN1C(=O)[C@H](CC(=O)N2CCN(C(=O)C3CC3)CC2)[C@]2(C(=O)OC)CCCCC=C12	-2	/	-1	1	0	/	/
O=C(O)c1cc(N/N=C/C=C/c2ccccc2)ccc1Cl	5	1	0	10	8.6*	12*	6.2*
O=C(Cc1cccc(F)c1)Nc1ccc2c(c1)CCC2	-1	-1	-1	4	0	/	/
FC(F)(F)c1cccc(-c2nc(-c3ccncc3)no2)c1	0	3	-1	6	1	/	/
C/C(CC(=O)Nc1ccc2c(c1)OCCO2)=N\NC(=O)c1ccccc1F	2	0	0	5	0	/	/
CCCC[C@H](C(=O)N(C)c1ccccc1)[C@@H](O)c1ccc2ccccc2c1	-2	/	-1	-3	-1	/	/
CN1OC[C@@H]2CN[C@H](c3ccc(-c4ccc(C#N)cc4)cc3)C[C@@H]21	3	3	1	12*	5.4*	14*	8.1*
CC(OC(=O)CC1CCCC1)C(=O)Nc1ccc(S(N)(=O)=O)cc1 (stereo unspecified)	0	-1	-1	1	4.9*	2	1
Cc1ccnc(NC(=O)CCNC(=O)c2ccccc2Cl)c1	4	2	0	6	5.0*	8.5*	5.6*
Cc1cccc(C)c1N1C(=O)c2ccccc2NC(=O)C1C(=O)NCCc1ccccc1F (stereo unspecified)	0	/	-1	1	4.7*	2	0
Cc1ccc(C(=O)CN2C(=O)NC3(CCCCCC3)C2=O)c(C)c1	2	1	-1	6	5.5*	4.2*	3.8*
SMILES	hcDAF12 agonist	DAX1 inh-1	ssDAF12 agonist	hgDAF-12 ag	DAX1 inh-2	DAX1 conf	SF1 mutant ctr
Cc1ccc(Nc2n[nH]c(=S)s2)cc1F	1	2	0	6	5.4*	4.3*	2.9*
O=C(Nc1nnc(C2CC2)s1)c1cncc(Br)c1	1	1	-1	7	4.8*	5.9*	3.9*
Cn1c(=O)c2nc(Cl)c(-c3ccccc3)nc2n(C)c1=O	-1	2	-1	0	0	/	/
COc1cccc(-c2cnc3c(NC=O)cc(-c4ccc(OC)cc4OC)cn23)c1	-2	/	-1	-9	0	/	/
O=C(Nc1cccc(C(=O)Nc2ccc(Cl)cn2)c1)c1ccccc1	-2	-1	-1	0	0	/	/
Nc1ccc(N2CCN(c3cccc(Cl)c3)CC2)cc1	0	0	-1	0	-1	/	/
Cc1ccc(C)c(OCc2cc(C(=O)N3C[C@@H](C)O[C@@H](C)C3)no2)c1	1	2	-1	9	4.6*	4.8*	4.2*
Clc1ccc(-c2nnc3n2CCCC3)cc1Cl	-1	0	-1	0	1	/	/
Cc1ccc(NC(=O)C2CCCN(c3nnc(-n4cccc4)s3)C2)cc1C (stereo unspecified)	0	/	-1	1	0	/	/
Cc1ccsc1C(=O)NNC(=O)C1CCCCC1C(=O)O (stereo unspecified)	5	2	1	16*	6.2*	4.0*	1
O=c1[nH]c2ccccc2c2ccc(Cl)cc12	0	1	0	5	0	/	/
S=C(Nc1nc2c(s1)CCCC2)NC1CC1	3	1	0	10	5.3*	6.4*	4.3*
COc1ccc(/C=C2\CCc3ccccc3C2=O)cc1OC	0	0	-1	4	2	/	/
N#Cc1ccc(/C=C2\CC3(OC(=O)c4ccc(Cl)cc4)CCCN2C3)cc1 (stereo unspecified)	-2	/	-1	0	0	/	/
O=C(NCCn1ccc2ccccc21)c1ccc2c(c1)OCO2	4	3	0	8	4.8*	13*	7.9*
COc1ccc(-n2c(=O)c(NC(=O)c3ccccc3)c3n(c2=S)CCCCC3)cc1	-2	1	-1	0	4.9*	0	0
Cc1ccc(NC(=O)CCCNC(=O)c2ccc(Cl)cc2)c(O)c1	6.4*	0	1	8	5.3*	4.1*	3.7*
Cc1ccnc(NC(=O)CNC(=O)c2cccs2)c1	-1	4	-1	2	0	/	/
O=C(Nc1ccc(OCc2ccccc2)cc1)Nc1nnc([C@@H]2C[C@H](O)[C@@H](CO)O2)s1	-2	/	-1	-1	0	/	/
O=C(NC1CC1)C1=C[C@H](c2c[nH]c3ccccc23)C[C@H](OCCCCO)O1	1	1	0	0	0	/	/
